# Target: AgAbp1
# Experiment: SPOT peptide array binding signal intensity (averaged, normalized) (arbitrary units (background-subtracted, floor 0; scale differs between SH3 domains)); higher = stronger binding of the SH3 domain to the peptide
# In short: (§1)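 GST-fused SH3 domains, from four yeast species, were produced in E. coli BL21(DE3) and captured on glutathione Sepharose. Membranes of cellulose carrying synthetic 15-mer peptides, in which cysteines had been replaced by serines, were exposed to each domain at 10 μg/ml overnight at 4°C in TBS-based blocking buffer. After anti-GST antibody, an HRP anti-mouse secondary and luminol, spots were imaged and quantified using Genespotter. Binding signal is normalized and background-subtracted spot intensity, averaged over replicates, in arbitrary units that differ between domains.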
row,Binder,SPOT peptide array binding signal intensity
1,DLFKPLPEPPTELGR,2.5

# Target: AgBbc1
# Experiment: as above
# In short: as §1
row,Binder,SPOT peptide array binding signal intensity
1,DLFKPLPEPPTELGR,≤ 0

# Target: AgBem1-D1
# Experiment: as above
# In short: as §1
row,Binder,SPOT peptide array binding signal intensity
1,DLFKPLPEPPTELGR,≤ 0

# Target: AgBzz1-D1
# Experiment: as above
# In short: as §1
row,Binder,SPOT peptide array binding signal intensity
1,DLFKPLPEPPTELGR,22

# Target: AgBzz1-D2
# Experiment: as above
# In short: as §1
row,Binder,SPOT peptide array binding signal intensity
1,DLFKPLPEPPTELGR,≤ 0

# Target: AgCyk3
# Experiment: as above
# In short: as §1
row,Binder,SPOT peptide array binding signal intensity
1,DLFKPLPEPPTELGR,1

# Target: AgFus1
# Experiment: as above
# In short: as §1
row,Binder,SPOT peptide array binding signal intensity
1,DLFKPLPEPPTELGR,1

# Target: AgHof1
# Experiment: as above
# In short: as §1
row,Binder,SPOT peptide array binding signal intensity
1,DLFKPLPEPPTELGR,≤ 0

# Target: AgHse1
# Experiment: as above
# In short: as §1
row,Binder,SPOT peptide array binding signal intensity
1,DLFKPLPEPPTELGR,27

# Target: AgLsb1
# Experiment: as above
# In short: as §1
row,Binder,SPOT peptide array binding signal intensity
1,DLFKPLPEPPTELGR,≤ 0

# Target: AgLsb4
# Experiment: as above
# In short: as §1
row,Binder,SPOT peptide array binding signal intensity
1,DLFKPLPEPPTELGR,5

# Target: AgMyo5
# Experiment: as above
# In short: as §1
row,Binder,SPOT peptide array binding signal intensity
1,DLFKPLPEPPTELGR,≤ 0

# Target: AgNbp2
# Experiment: as above
# In short: as §1
row,Binder,SPOT peptide array binding signal intensity
1,DLFKPLPEPPTELGR,≤ 0

# Target: AgRvs167
# Experiment: as above
# In short: as §1
row,Binder,SPOT peptide array binding signal intensity
1,DLFKPLPEPPTELGR,0.333

# Target: AgSho1
# Experiment: as above
# In short: as §1
row,Binder,SPOT peptide array binding signal intensity
1,DLFKPLPEPPTELGR,1410

# Target: AgSla1-D1-D2
# Experiment: as above
# In short: as §1
row,Binder,SPOT peptide array binding signal intensity
1,DLFKPLPEPPTELGR,≤ 0

# Target: AgSla1-D3
# Experiment: as above
# In short: as §1
row,Binder,SPOT peptide array binding signal intensity
1,DLFKPLPEPPTELGR,≤ 0

# Target: CaAbp1-D1
# Experiment: as above
# In short: as §1
row,Binder,SPOT peptide array binding signal intensity
1,DLFKPLPEPPTELGR,≤ 0

# Target: CaAbp1-D2
# Experiment: as above
# In short: as §1
row,Binder,SPOT peptide array binding signal intensity
1,DLFKPLPEPPTELGR,≤ 0

# Target: CaBbc1
# Experiment: as above
# In short: as §1
row,Binder,SPOT peptide array binding signal intensity
1,DLFKPLPEPPTELGR,≤ 0

# Target: CaBem1-D1
# Experiment: as above
# In short: as §1
row,Binder,SPOT peptide array binding signal intensity
1,DLFKPLPEPPTELGR,≤ 0

# Target: CaBzz1-D1
# Experiment: as above
# In short: as §1
row,Binder,SPOT peptide array binding signal intensity
1,DLFKPLPEPPTELGR,≤ 0

# Target: CaBzz1-D2
# Experiment: as above
# In short: as §1
row,Binder,SPOT peptide array binding signal intensity
1,DLFKPLPEPPTELGR,≤ 0

# Target: CaCyk3
# Experiment: as above
# In short: as §1
row,Binder,SPOT peptide array binding signal intensity
1,DLFKPLPEPPTELGR,≤ 0

# Target: CaFus1
# Experiment: as above
# In short: as §1
row,Binder,SPOT peptide array binding signal intensity
1,DLFKPLPEPPTELGR,7

# Target: CaHof1
# Experiment: as above
# In short: as §1
row,Binder,SPOT peptide array binding signal intensity
1,DLFKPLPEPPTELGR,1

# Target: CaHse1
# Experiment: as above
# In short: as §1
row,Binder,SPOT peptide array binding signal intensity
1,DLFKPLPEPPTELGR,16

# Target: CaLsb1
# Experiment: as above
# In short: as §1
row,Binder,SPOT peptide array binding signal intensity
1,DLFKPLPEPPTELGR,≤ 0

# Target: CaLsb4
# Experiment: as above
# In short: as §1
row,Binder,SPOT peptide array binding signal intensity
1,DLFKPLPEPPTELGR,≤ 0

# Target: CaMyo5
# Experiment: as above
# In short: as §1
row,Binder,SPOT peptide array binding signal intensity
1,DLFKPLPEPPTELGR,≤ 0

# Target: CaNbp2
# Experiment: as above
# In short: as §1
row,Binder,SPOT peptide array binding signal intensity
1,DLFKPLPEPPTELGR,≤ 0

# Target: CaRvs167
# Experiment: as above
# In short: as §1
row,Binder,SPOT peptide array binding signal intensity
1,DLFKPLPEPPTELGR,6.67

# Target: CaRvs167-3
# Experiment: as above
# In short: as §1
row,Binder,SPOT peptide array binding signal intensity
1,DLFKPLPEPPTELGR,≤ 0

# Target: CaSho1
# Experiment: as above
# In short: as §1
row,Binder,SPOT peptide array binding signal intensity
1,DLFKPLPEPPTELGR,2540

# Target: CaSla1-D1-D2
# Experiment: as above
# In short: as §1
row,Binder,SPOT peptide array binding signal intensity
1,DLFKPLPEPPTELGR,≤ 0

# Target: CaSla1-D3
# Experiment: as above
# In short: as §1
row,Binder,SPOT peptide array binding signal intensity
1,DLFKPLPEPPTELGR,≤ 0

# Target: ScAbp1
# Experiment: as above
# In short: as §1
row,Binder,SPOT peptide array binding signal intensity
1,DLFKPLPEPPTELGR,≤ 0

# Target: ScBbc1
# Experiment: as above
# In short: as §1
row,Binder,SPOT peptide array binding signal intensity
1,DLFKPLPEPPTELGR,≤ 0

# Target: ScBem1-D1
# Experiment: as above
# In short: as §1
row,Binder,SPOT peptide array binding signal intensity
1,DLFKPLPEPPTELGR,≤ 0

# Target: ScBzz1-D1
# Experiment: as above
# In short: as §1
row,Binder,SPOT peptide array binding signal intensity
1,DLFKPLPEPPTELGR,1

# Target: ScBzz1-D2
# Experiment: as above
# In short: as §1
row,Binder,SPOT peptide array binding signal intensity
1,DLFKPLPEPPTELGR,≤ 0

# Target: ScCyk3
# Experiment: as above
# In short: as §1
row,Binder,SPOT peptide array binding signal intensity
1,DLFKPLPEPPTELGR,≤ 0

# Target: ScFus1
# Experiment: as above
# In short: as §1
row,Binder,SPOT peptide array binding signal intensity
1,DLFKPLPEPPTELGR,≤ 0

# Target: ScHof1
# Experiment: as above
# In short: as §1
row,Binder,SPOT peptide array binding signal intensity
1,DLFKPLPEPPTELGR,1

# Target: ScHse1
# Experiment: as above
# In short: as §1
row,Binder,SPOT peptide array binding signal intensity
1,DLFKPLPEPPTELGR,≤ 0

# Target: ScLsb1
# Experiment: as above
# In short: as §1
row,Binder,SPOT peptide array binding signal intensity
1,DLFKPLPEPPTELGR,≤ 0

# Target: ScLsb2
# Experiment: as above
# In short: as §1
row,Binder,SPOT peptide array binding signal intensity
1,DLFKPLPEPPTELGR,≤ 0

# Target: ScLsb3
# Experiment: as above
# In short: as §1
row,Binder,SPOT peptide array binding signal intensity
1,DLFKPLPEPPTELGR,≤ 0

# Target: ScLsb4
# Experiment: as above
# In short: as §1
row,Binder,SPOT peptide array binding signal intensity
1,DLFKPLPEPPTELGR,10

# Target: ScMyo3
# Experiment: as above
# In short: as §1
row,Binder,SPOT peptide array binding signal intensity
1,DLFKPLPEPPTELGR,≤ 0

# Target: ScMyo5
# Experiment: as above
# In short: as §1
row,Binder,SPOT peptide array binding signal intensity
1,DLFKPLPEPPTELGR,≤ 0

# Target: ScNbp2
# Experiment: as above
# In short: as §1
row,Binder,SPOT peptide array binding signal intensity
1,DLFKPLPEPPTELGR,≤ 0

# Target: ScPex13
# Experiment: as above
# In short: as §1
row,Binder,SPOT peptide array binding signal intensity
1,DLFKPLPEPPTELGR,1030

# Target: ScRvs167
# Experiment: as above
# In short: as §1
row,Binder,SPOT peptide array binding signal intensity
1,DLFKPLPEPPTELGR,≤ 0

# Target: ScSho1
# Experiment: as above
# In short: as §1
row,Binder,SPOT peptide array binding signal intensity
1,DLFKPLPEPPTELGR,5560

# Target: ScSla1-D1-D2
# Experiment: as above
# In short: as §1
row,Binder,SPOT peptide array binding signal intensity
1,DLFKPLPEPPTELGR,≤ 0

# Target: ScSla1-D3
# Experiment: as above
# In short: as §1
row,Binder,SPOT peptide array binding signal intensity
1,DLFKPLPEPPTELGR,3

# Target: SpAbp1-D1
# Experiment: as above
# In short: as §1
row,Binder,SPOT peptide array binding signal intensity
1,DLFKPLPEPPTELGR,≤ 0

# Target: SpBbc1
# Experiment: as above
# In short: as §1
row,Binder,SPOT peptide array binding signal intensity
1,DLFKPLPEPPTELGR,≤ 0

# Target: SpBzz1-D1
# Experiment: as above
# In short: as §1
row,Binder,SPOT peptide array binding signal intensity
1,DLFKPLPEPPTELGR,≤ 0

# Target: SpBzz1-D2
# Experiment: as above
# In short: as §1
row,Binder,SPOT peptide array binding signal intensity
1,DLFKPLPEPPTELGR,≤ 0

# Target: SpCyk3
# Experiment: as above
# In short: as §1
row,Binder,SPOT peptide array binding signal intensity
1,DLFKPLPEPPTELGR,1.5

# Target: SpHof1
# Experiment: as above
# In short: as §1
row,Binder,SPOT peptide array binding signal intensity
1,DLFKPLPEPPTELGR,1460

# Target: SpHof1-2
# Experiment: as above
# In short: as §1
row,Binder,SPOT peptide array binding signal intensity
1,DLFKPLPEPPTELGR,1970

# Target: SpHof1-3
# Experiment: as above
# In short: as §1
row,Binder,SPOT peptide array binding signal intensity
1,DLFKPLPEPPTELGR,734

# Target: SpHse1
# Experiment: as above
# In short: as §1
row,Binder,SPOT peptide array binding signal intensity
1,DLFKPLPEPPTELGR,0.75

# Target: SpLsb1
# Experiment: as above
# In short: as §1
row,Binder,SPOT peptide array binding signal intensity
1,DLFKPLPEPPTELGR,≤ 0

# Target: SpLsb4
# Experiment: as above
# In short: as §1
row,Binder,SPOT peptide array binding signal intensity
1,DLFKPLPEPPTELGR,≤ 0

# Target: SpMyo1
# Experiment: as above
# In short: as §1
row,Binder,SPOT peptide array binding signal intensity
1,DLFKPLPEPPTELGR,≤ 0

# Target: SpNbp2
# Experiment: as above
# In short: as §1
row,Binder,SPOT peptide array binding signal intensity
1,DLFKPLPEPPTELGR,≤ 0

# Target: SpPex13
# Experiment: as above
# In short: as §1
row,Binder,SPOT peptide array binding signal intensity
1,DLFKPLPEPPTELGR,3

# Target: SpRvs167
# Experiment: as above
# In short: as §1
row,Binder,SPOT peptide array binding signal intensity
1,DLFKPLPEPPTELGR,5.67

# Target: SpSla1-D1-D2
# Experiment: as above
# In short: as §1
row,Binder,SPOT peptide array binding signal intensity
1,DLFKPLPEPPTELGR,≤ 0

# Target: SpSla1-D3
# Experiment: as above
# In short: as §1
row,Binder,SPOT peptide array binding signal intensity
1,DLFKPLPEPPTELGR,≤ 0

# — the supplement of paper PMC4466140
